hNpr1 antagonist: antagonists of human natriuretic peptide receptor Npr1. hit rate 1.6% among 76,000. Potency, µM (titrated, usually from 46.3 µM), for inactives: at the top dose activity change, negative = inhibition, usual class: inhibitors. HEK293 hNpr1 GloSensor cGMP, ANP-stimulated luminescence; calls by dose curve; note: nearly all actives have a fitted effect of over 60% in size
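HEK293 cells stably expressing human Npr1 and cGMP GloSensor pGS-40F, loaded 2 h with 2% GloSensor reagent, given compound 30 min at room temperature. Luminescence read before and 20 min after 0.1 nM hNppA.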
NIH3T3 tox: kills NIH 3T3 cells | AID 1345082 | hit rate 4.3% among 94,000 | Potency, µM (top dose mostly 96.7 µM), for the others: top-dose activity change, negative = cytotoxicity, actives largely listed as inhibitors | NIH 3T3 viability, CellTiter-Glo ATP luminescence, 48-72 h; note: nearly all actives have a fitted effect of over 55% in size
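NIH 3T3 cells at 400 cells/well received 23 nL of compound by pintool and were incubated 48 or 72 h at 37 °C. Viability was read as ATP-coupled CellTiter-Glo luminescence.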
HEK cytotox: cytotoxic compounds in HEK 293 cells | HEK 293 viability, ATP luminescence (CellTiter-Glo), 48-72 h | Potency, µM (top dose mostly 115 µM), inactives show top-dose activity change, negative = cytotoxicity, hits mostly inhibitors | hit rate 6.6% among 94,000; note: nearly all actives have a fitted effect of over 60% in size
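Cytotoxicity was scored by loss of ATP-coupled luminescence (CellTiter-Glo) in HEK 293 cells. Compound treatment ran 48 or 72 hr at 37 degree Celsius, 5% CO2, 95% humidity.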
Luciferase inh: Photinus pyralis luciferase inhibition | P08659 | purified P. pyralis luciferase, luminescence, biochemical | Potency, µM (titrated, usually from 115 µM), most hits filed as inhibitors | hit rate 2.5% among 76,000 | AID 1347043; note: nearly all actives have a fitted effect of over 65% in size
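FLuc 10nM, D-luciferin 10uM, ATP 10uM, Mg acetate 10mM, Tris acetate pH 7.5, Tween/BSA; cpd qHTS; enzyme added last; CCD luminescence.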
* marks the source's active call; other numbers are inactive results; i = inactive; ? = inconclusive; / = no result shown; ! = a repeat was not active; [ ] = another dose, or the depositor's remark. Sampled rows, rich in hits. Any-hit rate of the full collection: about 11%. Unless noted, calls come from the whole dose curve; as a rule, active = well fitted curve in the direction sought with a large enough effect; inconclusive = small, poorly fitted or top-dose-only effect, or another doubt; inactive = no such curve, though single readings can be large; an effect the other way counts as inactive or inconclusive. % is set by controls: 0 for no effect and ±100 for the full control effect; potency is the fitted concentration of half-maximal effect.

SMILES | hNpr1 antagonist | NIH3T3 tox | HEK cytotox | Luciferase inh
Cc1ccc(C)c(S(=O)(=O)N2CCCC(Cn3c(C4CC4)nc4cccnc43)C2)c1 (stereo not drawn) | -14% | ? | 40µM* | i
Clc1ccccc1C1(c2ccnc(C3CCCC3)n2)CCNCC1 | -16% | 32µM* | ? | i
COCCn1c(=O)c(C(=O)N2CCN(C(=O)Nc3ccc(Cl)cc3)CC2)nc2cccnc21 | / | -18% | -4% | /
CCOC(=O)c1cccc(NC(=O)N2CC[C@@H](CC(=O)Nc3ccccc3)[C@@H](CC)C2)c1 | -1% | -20% | -5% | i
O=C(NCC1CCCCCC1)c1nc2cccnc2n(CCc2ccccc2)c1=O | / | 35µM* | ? | /
O=C(c1cccc(Cl)c1)N1CCN(Cc2ccccc2-c2ccccc2F)CC1 | / | 45µM* | ? | /
Cc1cc(CN2CCn3c(nn(-c4ccc(C(F)(F)F)cc4)c3=O)C2)no1 | / | ? | 89µM* | /
Cc1ccc(CN2C[C@@H]3C[C@H]2C(=O)N(CC2CC2)c2ccccc2O3)cc1 | -18%[70.6 µM] | 100µM* | 100µM* | i
COc1ccc(C(=O)N2C[C@@H](Oc3cccnc3)C[C@H]2C(=O)N2CCCC2)cn1 | -1% | i | 1% | i
Cc1ccc(Cn2c(C3CCN(C(=O)c4ccc(C)c(C)c4)CC3)n[nH]c2=O)cc1 | -16% | ? | ? | i
Cc1ccc(-c2noc(CCCC(=O)N3CCC(c4nc(C(=O)N5CCCC5)c(C)o4)CC3)n2)cc1 | / | ? | 35µM* | /
OCC1CNCCC12CCN(Cc1ccc3ccccc3c1)CC2 (stereo not drawn) | -4% | 45µM* | 28µM* | i
O=C(Nc1cnc(-c2cccc(Cl)c2)nc1)c1ccsc1 | -17% | -26% | -14% | ?
CN(C)c1cccc(NC(=O)Cc2c[nH]c3ncc(-c4cnn(C)c4)cc23)c1 | -23%[70.6 µM] | 32µM* | 71µM* | i
O=C(Cc1ccc(Cl)cc1)NCCNC(=O)c1cccc(-c2ccc(C(F)(F)F)cc2)c1 | / | 35µM* | ? | /
O=C(NCc1ccccc1)c1nc2sccn2c1-c1cccc(C(F)(F)F)c1 | / | -15% | -24% | /
O=C(NCc1ccccc1)c1nc2sccn2c1-c1ccncc1 | / | ? | 112µM* | /
O=C(c1ccc2ncccc2c1)N1CCOC(c2ccc(Cl)c(Cl)c2)C1 (stereo not drawn) | ? | ? | ? | i
CC(C)NC(=O)C[C@@H]1CCNC[C@@H]1Cc1cc(CC2CCCCC2)on1 | -1%[70.6 µM] | 100µM* | ? | i
Cc1nn2c(c1-c1ccccc1OCc1ccccc1)N(Cc1ccccc1)CCC2 | -21%[70.6 µM] | ? | ? | i
CCCN1C(=O)CCc2cc(NC(=O)c3ccc(C)cc3)ccc21 | -14% | ? | ? | 32µM*
COCc1nc2nc(-c3ccccc3)c(-c3ccc(OC)nc3)cc2n1C | -10%[70.6 µM] | -27%[138 µM] | ? | i
CSc1ccccc1-c1ccc(N2CCN(C)CC2)nn1 | -4% | i | 4% | 16µM*
COc1ccccc1NC(=O)NC[C@H]1O[C@H](Cc2cc(-c3ccc(F)cc3)on2)CC[C@@H]1O | -19% | -24% | -25% | i
Cc1ccccc1-c1cccc(CN2CCOC(CCN)C2)c1 (stereo not drawn) | -7% | 20µM* | ? | i
SMILES | hNpr1 antagonist | NIH3T3 tox | HEK cytotox | Luciferase inh
COc1cccc(OC)c1CN1C[C@@H](CO)[C@H](c2nc(C)no2)C1 | -9% | -21% | ? | i
O=C(NCCN[S+](=O)([O-])c1ccccc1)c1cccc(-c2ccsc2)c1 | / | ? | 50µM* | /
COCCCn1c(=O)c(C(=O)N2CCN(C(=O)c3ccc(OC)cc3)CC2)nc2cccnc21 | / | -18% | -1% | /
COc1cccc(Nc2ncc3c(n2)C(C)(C(=O)NCCN2CCOCC2)CC3)c1 (stereo not drawn) | -3%[70.6 µM] | ? | ? | i
CCn1ccc(C(=O)N2CC=C([C@H]3[C@@H](OC)C(=O)N3Cc3ccc(OC)cc3)CC2)n1 | / | -34% | -29% | /
Cc1cc(=O)n(CC(=O)Nc2ccc(C)c(F)c2)c(N(C)Cc2ccccc2)n1 | ? | ? | ? | i
c1ccc(-n2cc(CN3CCCC(OCc4cccnc4)C3)nn2)cc1 (stereo not drawn) | -3% | -10% | -12% | i
O=C(c1ccccc1F)N1CCCN(CCn2nc3n(c2=O)CCCC3)CC1 | / | -21% | 3% | /
CC(C)c1ccc(CN2CCC3(CC2)OC(=O)N(Cc2ncccn2)C3(C)c2ccccc2)cc1 (stereo not drawn) | 0% | ? | 40µM* | i
O=C1NCCCCCN(C(=O)NC2CCCCC2)[C@H]2CCCC[C@@H]12 | -1% | -6% | -29% | i
CN(C)CC1(O)CCCN(Cc2ccc(Oc3ccc(Cl)cc3)cc2)C1 (stereo not drawn) | -6% | 22µM* | ? | i
CCCCn1c(=O)c(C(=O)NCC(F)(F)F)nc2cccnc21 | / | -14%[138 µM] | 3%[172 µM] | /
CCC1Oc2ccc(NC(=O)COc3ccccc3)cc2CN(C(CC)c2ccccc2)C1=O (stereo not drawn) | -2% | ? | ? | i
C[C@@H](NC(=O)N1CCOC[C@H]1c1ncc(-c2ccc(OC(F)(F)F)cc2)[nH]1)c1ccccc1 | 0% | ? | ? | i
COc1ccc(-c2nnc(C[C@@H]3C[C@@H](C(C)C)[C@H](CO)C=C3C)o2)cc1 | -2%[70.6 µM] | ? | 40µM* | i
CN1C(=O)N(C)C2(CCN(Cc3cc(F)ccc3F)C2)C1=O (stereo not drawn) | / | -6% | i | /
O=C(c1cccs1)N1CCC(N2CC(OCC3CC3)C23CCCCC3)CC1 (stereo not drawn) | 2% | -24% | -26% | i
CC1(c2ccccc2)N(Cc2ccccc2)C(=O)OC12CCN(C(=O)c1cccc(O)c1)CC2 (stereo not drawn) | -5% | ? | 79µM* | i
Cc1cccc(S(=O)(=O)N2CCCC(Cn3c(C4CC4)nc4cccnc43)C2)c1 (stereo not drawn) | -15% | ? | 35µM* | i
COc1ccc(CN2CCC(O)(c3csc(CN4CCc5ccccc5C4)n3)CC2)cc1 | -24% | ? | ? | i
CCCN1C(=O)CCc2cc(NC(=O)c3ccc4c(c3)OCO4)ccc21 | -3% | ? | 45µM* | 32µM*
COc1ccccc1CN1CCCn2nc(C)c(-c3ccccc3[S+](C)(=O)[O-])c21 | -19%[70.6 µM] | 35µM* | 45µM* | i
